Source: PubChem BioAssay AID720597 (Broad Institute, 2013)
Results with a measured potency or affinity are listed apart. Active and inactive are the calls of the source.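 Rule for the calls: active = fitted half-maximal dose no more than twice the top valid tested dose, for compounds that lower signal; inconclusive = fit invalid, or curve flat with activity between -70 and -30; inactive = potency past limit, curve flat within ±30, or signal increasing.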

Target: NAD-dependent protein deacylase sirtuin-5, mitochondrial (Homo sapiens) (UniProt Q9NXA8)
Assay: SIRT5 deacylase inhibitors, dose response, biochemical, fluorescence imaging, cherry-pick, set 6 (AID 720597);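 note: lower AMC signal can also come from blocking the trypsin step; 0% = median of neutral control wells and -100% = median of positive control wells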
Details: Purified SirT5, succinyl-peptide-AMC/trypsin fluorescence; series mostly up to 15 µM; activity change, negative = inhibition: at the top concentration

NAD-dependent protein deacylase sirtuin-5, mitochondrial (Homo sapiens), sequence (Q9NXA8 whole entry, looked up): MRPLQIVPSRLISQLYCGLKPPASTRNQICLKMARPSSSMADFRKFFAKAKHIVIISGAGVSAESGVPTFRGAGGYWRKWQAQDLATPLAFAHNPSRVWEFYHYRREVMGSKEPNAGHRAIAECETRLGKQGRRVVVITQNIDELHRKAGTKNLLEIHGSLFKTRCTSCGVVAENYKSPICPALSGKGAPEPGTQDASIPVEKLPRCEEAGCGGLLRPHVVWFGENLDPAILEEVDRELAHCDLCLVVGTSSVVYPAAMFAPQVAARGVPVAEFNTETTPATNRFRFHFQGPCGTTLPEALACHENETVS

Activity change, negative = inhibition, inactive:
COc1ccccc1-c1ccc2c(c1)O[C@H](CN(C)S(=O)(=O)c1ccccc1)[C@@H](C)CN([C@@H](C)CO)S2(=O)=O 9.71%
CC(C)CC#Cc1ccc2c(c1)O[C@@H](CN(C)S(=O)(=O)c1cccc(F)c1)[C@@H](C)CN([C@@H](C)CO)S2(=O)=O -21.2%
COc1ccc(S(=O)(=O)N2CCCCN3[C@H](CO)[C@@H](c4ccc(C#CC5CC5)cc4)[C@@H]3C2)cc1 -31%
COCCNC(=O)c1cc2c(c(-c3cccc(-c4cccc(F)c4)c3)n1)[C@H](CCO)N([S@@](=O)C(C)(C)C)C2 -5.5%
C[C@H]1CN([C@@H](C)CO)C(=O)c2cccc(NC(=O)CCCCCC(=O)Nc3ccccc3N)c2O[C@@H]1CN(C)Cc1ccc(Oc2ccccc2)cc1 -22.4%
CCCC#Cc1ccc(CC[C@H]2O[C@H]3CC[C@@H](CO)O[C@H]3C[C@H]2NS(=O)(=O)c2ccccc2)cc1 11.4% [at 16 µM]
C[C@@H]1CN([C@@H](C)CO)C(=O)c2cc(NC(=O)C3CC3)ccc2O[C@@H]1CN(C)S(=O)(=O)c1cn(C)cn1 0.617%
CCCC(=O)Nc1ccc2c(c1)OC[C@H](C)N(Cc1ccccc1)C[C@H](C)[C@H](OC)CN(C)C2=O -11.7%
COc1ccc(NC(=O)Nc2ccc3c(c2)C(=O)N([C@@H](C)CO)C[C@@H](C)[C@@H](CN(C)Cc2ccncc2)O3)cc1 -15.8% [at 16 µM]
CN(C)C(=O)c1cccc(-c2ccc([C@H]3[C@@H](CO)N4CCCCN(S(C)(=O)=O)C[C@@H]34)cc2)c1 9.06%
COc1ccccc1S(=O)(=O)N(C)C[C@@H]1Oc2cc(C#CCC(C)C)ccc2S(=O)(=O)N([C@H](C)CO)C[C@H]1C -1.72%
CCN1[C@@H]2c3ccc(-c4cccc(F)c4)c(=O)n3C[C@@H]2[C@@H](CO)[C@@H]1C(=O)N[C@H](C)c1ccccc1 19.1%
C[C@H]1CCCCO[C@H](CN(C)S(=O)(=O)c2ccc(Cl)cc2)[C@@H](C)CN([C@@H](C)CO)C(=O)c2cc(NS(=O)(=O)c3ccccc3)ccc2O1 -14.3%
COc1ccc(S(=O)(=O)Nc2ccc3c(c2)C(=O)N([C@H](C)CO)C[C@H](C)[C@H](CN(C)Cc2ccc(Oc4ccccc4)cc2)O3)cc1 13.6%
COc1cccc(S(=O)(=O)N(C)C[C@@H]2Oc3cc(C4=CCCC4)ccc3S(=O)(=O)N([C@H](C)CO)C[C@H]2C)c1 1.6%
Cc1ccc(S(=O)(=O)N(C)C[C@H]2OCCCC[C@H](C)Oc3ccc(NS(=O)(=O)c4ccc(Cl)cc4)cc3C(=O)N([C@H](C)CO)C[C@@H]2C)cc1 -9.84%
O=C(N[C@@H]1CC[C@H](CCNS(=O)(=O)c2ccccc2)O[C@H]1CO)c1cnccn1 7.21%
COc1ccc(S(=O)(=O)N(C)C[C@H]2Oc3cc(C#CC4CC4)ccc3S(=O)(=O)N([C@@H](C)CO)C[C@H]2C)cc1 5.85%
C[C@@H]1CN([C@@H](C)CO)C(=O)c2cccc(N(C)C)c2O[C@@H]1CN(C)Cc1ccccc1 35.5%
C[C@@H]1CN([C@@H](C)CO)C(=O)c2cc(NC(=O)Nc3cccc4ccccc34)ccc2O[C@@H](C)CCCCO[C@@H]1CN(C)S(=O)(=O)c1ccc(Cl)cc1 7.77%
O=C(NC1CCCCC1)[C@@H]1[C@@H](CO)[C@@H]2Cn3c(cccc3=O)[C@@H]2N1CC1CCCC1 19.3%
COc1ccc(NC(=O)N(C)C[C@H]2Oc3cc(C#CCC(C)C)ccc3S(=O)(=O)N([C@H](C)CO)C[C@@H]2C)cc1 -3.37%
Cc1ccc(S(=O)(=O)N(C)C[C@@H]2OCCCC[C@@H](C)Oc3ccc(NS(=O)(=O)c4ccc(F)cc4)cc3C(=O)N([C@@H](C)CO)C[C@H]2C)cc1 11%
C[C@@H]1CCCCO[C@@H](CN(C)Cc2ccc(C(F)(F)F)cc2)[C@H](C)CN([C@@H](C)CO)C(=O)c2cc(NS(=O)(=O)c3ccccc3)ccc2O1 18%
CNC[C@H]1Oc2ccc(NC(=O)Nc3ccc(F)cc3)cc2CC(=O)N([C@@H](C)CO)C[C@H]1C 32.5%
Cc1ccc(S(=O)(=O)N(C)C[C@H]2OCCCC[C@H](C)Oc3ccc(NS(=O)(=O)c4ccc(Cl)cc4)cc3C(=O)N([C@H](C)CO)C[C@H]2C)cc1 -1.84%
C[C@H]1CN([C@@H](C)CO)C(=O)c2cc(NC(=O)C3CC3)ccc2O[C@H]1CN(C)S(=O)(=O)c1cn(C)cn1 -9.34%
C[C@@H]1CN([C@H](C)CO)C(=O)c2cc(NC(=O)CCCCCC(=O)Nc3ccccc3N)ccc2O[C@@H]1CN(C)Cc1ccc(Cl)c(Cl)c1 1.64%
O=S(=O)(N[C@H]1CC[C@H](CCn2cc(-c3cccc(F)c3)nn2)O[C@H]1CO)c1ccc(F)cc1 -26.3%
COc1ccc(S(=O)(=O)N(C)C[C@@H]2OCCCC[C@H](C)Oc3ccc(NS(=O)(=O)c4ccc(C)cc4)cc3C(=O)N([C@H](C)CO)C[C@H]2C)cc1 -12.7%
COc1ccc(S(=O)(=O)N(C)C[C@@H]2OCCCC[C@H](C)Oc3ccc(NS(=O)(=O)c4ccc(C)cc4)cc3C(=O)N([C@H](C)CO)C[C@@H]2C)cc1 -0.742%
C[C@@H]1CN([C@@H](C)CO)S(=O)(=O)c2ccc(C#Cc3ccc(F)cc3)cc2O[C@H]1CN(C)S(=O)(=O)c1ccc(F)cc1 -1.34%
C[C@@H]1CN([C@@H](C)CO)C(=O)c2cccc(NC(=O)c3ccncc3)c2O[C@H]1CN(C)Cc1ccccc1 -10.4%
C[C@H](CO)N1C[C@H](C)[C@@H](CN(C)Cc2ccc(Oc3ccccc3)cc2)Oc2c(NC(=O)CCCCCC(=O)Nc3ccccc3N)cccc2C1=O -17.5%
C[C@@H]1CN([C@@H](C)CO)S(=O)(=O)c2ccc(/C=C/c3ccccc3)cc2O[C@@H]1CN(C)C(=O)NC1CCCC1 -1.6%
O=C(C[C@@H]1C[C@H]2c3cc(NC(=O)Nc4ccc(C(F)(F)F)cc4)ccc3O[C@H]2[C@H](CO)O1)NCc1ccc2c(c1)OCO2 -16.5%
C[C@H](CO)N1C[C@H](C)[C@@H](CN(C)S(=O)(=O)c2ccccc2)Oc2ccc(NC(=O)Nc3ccc(C(F)(F)F)cc3)cc2CC1=O -26.9%
COc1ccc(NC(=O)Nc2ccc3c(c2)C(=O)N([C@@H](C)CO)C[C@@H](C)[C@@H](CN(C)Cc2ccc(C(F)(F)F)cc2)O3)cc1 -1.17% [at 3.8 µM]
C[C@H]1CN([C@@H](C)CO)C(=O)c2cccc(NC(=O)c3ccncc3)c2O[C@H]1CN(C)S(C)(=O)=O 16.1%
C[C@@H]1CN([C@@H](C)CO)S(=O)(=O)c2ccc(/C=C/c3ccccc3)cc2O[C@H]1CN(C)C(=O)c1ccc2c(c1)OCO2 -8.88%
